# Rows were chosen to be rich in hits. Some 1.4% of all compounds tested hit in one or more screens of this group.
# uPA generation: blocks generation of uPA at the cell surface. cell surface uPA generation assay, qHTS. Potency, µM (titrated, usually from 38.3 µM), without a hit: at the highest dose activity change, negative = inhibition, most hits filed as inhibitors. hit rate 0.31% among 330,000; active means well fitted inhibition curve with a large enough effect; inconclusive means small, poorly fitted or top-dose-only effect; inactive means no such curve, though single readings can be large or run the other way; tested in mouse RAW 264.7 cells; further: potency means the concentration at half of the fitted maximal effect; on the % scale 0 is the no-effect control and ±100 the full control effect; nearly all actives have a fitted effect of over 55% in size
# KCNH2 WT inh: KCNH2 (human, wildtype) channel inhibition; Q12809; U2OS, BacMam KCNH2, thallium flux FluxOr; hits give low values; activity change, % at 1.84 µM; hit rate 0.37% among 340,000; AID 720551;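 active means maximum activity change below -70%; inconclusive means maximum activity change between -70% and -50%; inactive means maximum activity change above -50%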; further: on the % scale 0 is the no-effect control and ±100 the full control effect
#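 U2OS cells were transduced with wild-type KCNH2 virus (2.03 x 10^8 / mL) for 4 h at room temperature, then cultured overnight at 37 C. Thallium flux was read with FluxOr dye. Rate constants were normalized to DMSO controls.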
# MmCpn inh: M. maripaludis TRiC chaperonin inhibition | purified Mm-Cpn ATPase, ADP Transcreener TR-FRET | hit rate 0.031% among 330,000 | Potency, µM (doses to about 76.9 µM), without a hit: at the top dose activity, negative = inhibition, most hits filed as inhibitors; further: potency means the concentration at half of the fitted maximal effect; on the % scale 0 is the no-effect control and ±100 the full control effect; nearly all actives have a fitted effect of over 80% in size
#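 ATP (10 uM final) was added to archaeal chaperonin (25 nM final) after 10 min exposure to test compound at 37°C; after 30 min further incubation, ADP was detected by competitive TR-FRET.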
# KCNH2 3.1 inh: KCNH2 3.1 (human) potassium channel inhibition; activity change, % (tested at about 1.8 µM); U2OS KCNH2 3.1, thallium flux FluxOr; hits give low values; AID 720553; hit rate 0.95% among 340,000;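 active means maximum activity change below -70%; inconclusive means maximum activity change from -70% to -50%; inactive means maximum activity change above -50%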;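 further: thallium influx rate constant from kinetic fluorescence after stimulation buffer; on the % scale 0 is the no-effect control and ±100 the full control effect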
#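 Thallium flux via FluxOr fluorescence (Red40 quencher, 45 min loading) in U2OS cells virally expressing the KCNH2 3.1 isoform (1.77 x 10^8 /mL virus, overnight at 37 C). Rate constants from 2-min kinetic reads post-stimulation, normalised to positive and negative controls.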
# p53 reactivation: mutant p53 re-activation in reporter cells; hit rate 0.063% among 320,000; Potency, µM (series often up to 92.2 µM), for the others: at the highest dose activity change, positive = activation, usual class: activators; H1299 p53-A138V BP100-luciferase reporter, luminescence, 24 h; AID 504706; further: potency means the concentration at half of the fitted maximal effect; % of control where 0% means no effect; nearly all actives have a fitted effect of over 45% in size
#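 p53-null H1299 cells stably carrying temperature-sensitive p53-A138V and a BP100-luciferase reporter were pinned with compounds (4-point, 1:5 series) and held 24 hrs at 37 deg C. Luminescence was read 10 min after detection reagent.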
# S-ASM inh: human S-ASM enzyme inhibition | P17405 | placental ASM, HMU-PC fluorogenic substrate, 60 min | Potency, µM (highest dose often 57.5 µM), without a hit: top-dose activity change, negative = inhibition, most hits filed as inhibitors | hit rate 0.006% among 340,000; further: potency means the concentration at half of the fitted maximal effect
# Target sequence (P17405 47-631 limits assumed): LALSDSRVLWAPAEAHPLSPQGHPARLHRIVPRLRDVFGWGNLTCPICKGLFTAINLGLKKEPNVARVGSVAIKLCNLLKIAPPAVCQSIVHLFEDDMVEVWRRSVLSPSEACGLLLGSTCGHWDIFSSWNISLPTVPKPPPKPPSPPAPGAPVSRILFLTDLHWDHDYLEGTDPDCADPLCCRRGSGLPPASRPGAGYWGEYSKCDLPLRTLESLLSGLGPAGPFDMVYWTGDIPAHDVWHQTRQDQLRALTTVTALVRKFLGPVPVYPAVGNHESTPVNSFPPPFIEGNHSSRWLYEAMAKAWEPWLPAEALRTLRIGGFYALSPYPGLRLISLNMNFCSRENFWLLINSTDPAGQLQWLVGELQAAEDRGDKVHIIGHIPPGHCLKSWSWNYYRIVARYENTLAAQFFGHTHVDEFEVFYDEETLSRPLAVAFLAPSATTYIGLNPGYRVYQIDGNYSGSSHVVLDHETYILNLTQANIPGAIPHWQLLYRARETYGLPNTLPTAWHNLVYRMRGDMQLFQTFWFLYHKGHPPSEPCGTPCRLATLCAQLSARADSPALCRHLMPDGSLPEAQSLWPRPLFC
#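 Human placenta-derived ASM preincubated with compound 10 min at room temperature, then reacted with 9 uM (final) fluorogenic HMU-PC substrate for 60 min at 37 C. Stop solution raises pH to 10; fluorescence read at Ex 386/Em 447 nm.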
# The depositor's hits bear a star; u = inconclusive; x = no result given. Unless noted, the call rests on the fitted dose curve; in most records, active means well fitted curve in the direction sought with a large enough effect; inconclusive means small, poorly fitted or top-dose-only effect, or another doubt; inactive means no such curve, though single readings can be large; an effect the other way counts as inactive or inconclusive.
SMILES,uPA generation,KCNH2 WT inh,MmCpn inh,KCNH2 3.1 inh,p53 reactivation,S-ASM inh
CCn1c(SCC(=O)Nc2cc(C)on2)nc2c(c1=O)SCC2,1.3%,-31.0,-4.9%,-10.2,-10.4%,-0.9%
O=C(Sc1n[nH]c(=O)[nH]c1=O)c1ccccc1,0.3%,0.3,x,3.7,x,2.1%
COc1ccc(C(=O)NCCSC2CCCCC2)cc1,-3.6%,-18.5,3.9%,-112.3*,23.3%,4.1%
O=C(O)/C=C/c1ccc2c(-c3ccccc3)onc2c1,-2.5%,-126.0*,1.1%,-12.2,-4.6%,1.7%
CC1CCc2c(sc3ncn4c(SCC(=O)NCc5ccco5)nnc4c23)C1 (stereo not given),9.5%,5.1,0.4%,-5.4,2.2%,-0.4%
O=Nc1c(O)[nH]c2ccc(Cl)c(Cl)c12,1.2%,1.1,x,-8.3,x,-6.1%
CN(c1ccccc1)S(=O)(=O)c1ccc(Cl)c(C(=O)Nc2ccccc2N2CCOCC2)c1,-19.3%,12.6,1.6%,-4.7,-4.8%,-0.9%
O=C(c1ccc2c(c1)OCO2)C1CCCN(Cc2cn[nH]c2-c2cccc(F)c2)C1 (stereo not given),-1.0%,-17.4,0.4%,17.5,-3.4%,0.4%
O=C(NNc1c(Cl)cc(Cl)cc1Cl)c1cccc([N+](=O)[O-])c1,-7.3%,2.3,2.1%,-3.1,-2.8%,-7.3%
CCN(CC)S(=O)(=O)c1ccc(-c2cn3ccccc3n2)cc1,x,-100.4*,x,-3.7,x,x
O=C(NC1CCCc2ccccc21)c1cncc(Br)c1 (stereo not given),-1.8%,2.6,-0.2%,-70.9*,0.2%,1.7%
OC(CN1CCCCC1)CN(c1ccccc1)c1ccccc1 (stereo not given),-10.2%,38.0,-1.0%,-183.2*,-8.9%,-0.3%
Cc1ccc(C)c(NCC(=O)NNC(=S)Nc2ccccc2)c1,0.8%,-74.5*,-1.1%,21.4,-0.6%,-1.6%
CCC(=O)NC(c1ccc(OC)cc1)c1c(O)ccc2ccccc12 (stereo not given),5.62µM*,-10.1,-0.1%,10.2,-3.5%,83.9%
Cc1ccc(C(=O)NC2CCCCC2)cc1S(=O)(=O)N1CCCC1,-0.1%,7.5,-0.7%,7.8,14.1%,-1.0%
CCCc1cnc(NCCNCC(O)COc2ccc(Cl)c(Cl)c2)nc1 (stereo not given),-8.2%,22.3,2.7%,-97.9*,-8.6%,-2.6%
Cc1ccccc1OCC(=O)N/N=C/c1cccc(Oc2ccc([N+](=O)[O-])cc2[N+](=O)[O-])c1,11.2µM*,-20.6,-13.9%,-14.7,-0.2%,-2.5%
O=C(OCC1OC(n2cnc3c(N(C(=O)c4ccccc4)C(=O)c4ccccc4)ncnc32)C(O)C1F)c1ccccc1 (stereo not given),x,-3.9,0.7%,-85.6*,7.6%,-2.6%
c1ccc2c(c1)ncc1cccn12,-3.6%,-8.1,-1.9%,11.3,0.7%,241.0%
O=S(=O)(Nc1cccc2c1CCCC2)c1ccc(Cl)cc1,3.6%,-5.6,1.3%,-70.8*,14.0%,-8.1%
OCc1ccccc1OCCCN1CCC(Cc2ccccc2)CC1,-3.6%,-3.1,0.8%,-89.6*,-10.6%,-0.7%
CCOC(=O)/C=C/C(=O)Nc1ccc(S(=O)(=O)Nc2cc(OC)nc(OC)n2)cc1,x,3.3,x,-22.9,x,x
COc1ccc(NC(C)=O)cc1NC(C)C(=O)Nc1ccc(S(=O)(=O)N2CCCCC2)cc1 (stereo not given),3.16µM*,-6.6,-2.7%,-12.1,-3.3%,-2.8%
COc1ccc2[nH]c(C(=O)NCc3ccccc3)cc2c1,1.1%,-4.5,-2.1%,5.5,3.7%,-2.9%
CSc1ccc(CN(C)CC(=O)NCc2ccccc2)cc1,-3.1%,13.8,0.9%,-7.8,1.5%,6.0%
SMILES,uPA generation,KCNH2 WT inh,MmCpn inh,KCNH2 3.1 inh,p53 reactivation,S-ASM inh
Cc1cc(-c2ccc(C(C)C)c(S(=O)(=O)N3CCN(c4ccccn4)CC3)c2)on1,0.891µM*,7.7,-4.6%,-18.2,6.5%,-26.0%
O=C(OCC(=O)N1CCOCC1)c1ccc(Br)cc1,-0.7%,-130.2*,2.1%,9.9,12.9%,2.1%
CCCCCn1c(=O)c(C(=O)c2ccccc2)nc2ccccc21,-1.8%,-119.9*,-3.6%,-78.2*,4.1%,-5.0%
Cc1cc(N/C=C\c2nnnn2-c2ccc(F)cc2)no1,-12.4%,-120.8*,0.0%,5.5,16.2%,2.1%
O=C(NCc1cccnc1)c1ccc(S(=O)(=O)N2CCOCC2)cc1,9.8%,6.1,1.3%,-10.6,-0.9%,0.1%
OCC1(CCOc2ccccc2)CCN(Cc2cccn2-c2ncccn2)CC1,-1.3%,-16.4,-0.6%,-93.3*,-5.1%,0.1%
O=C(CSc1nc2cc(Cl)ccc2c(=O)n1Cc1ccco1)Nc1ccc(S(=O)(=O)N2CCOCC2)cc1,-4.8%,-15.4,u,-75.1*,-5.6%,-0.1%
Cc1cc(C)c(O)c(-c2n[nH]c3c2C(c2cccc(O)c2)N(Cc2ccco2)C3=O)c1 (stereo not given),-1.2%,-91.1*,0.5%,-0.3,1.9%,u
Nc1nc(Nc2ccccc2)nc(NCc2ccco2)c1[N+](=O)[O-],-1.4%,-8.8,0.9%,8.4,-1.9%,u
CN(NC(=O)c1ccccc1F)c1ccc([N+](=O)[O-])cn1,-2.9%,10.6,1.3%,-37.6,-0.1%,-0.1%
C[C@H](CO)N1C[C@H](C)[C@@H](CN(C)Cc2ccc(Cl)c(Cl)c2)Oc2c(NC(=O)Cc3ccccc3)cccc2C1=O,u,-14.6,1.3%,-78.5*,-8.1%,-23.5%
CCN(CC(=O)Nc1c(F)cccc1F)C(=O)c1ccc(=O)n(C)n1,14.7%,3.7,x,5.3,x,x
O=c1[nH]c2ccccc2n1C1CCCCC1,-2.5%,-84.1*,1.6%,2.8,-3.1%,2.2%
Cn1nnnc1Sc1ncnc2scc(-c3cccc(C(F)(F)F)c3)c12,8.91µM*,x,-5.0%,x,-14.9%,-6.8%
O=S(=O)(Nc1ccc(-n2cnnn2)cc1)c1cccc(Cl)c1,6.8%,-4.3,0.9%,11.6,-11.1%,0.5%
O=C(NCc1ccc2c(c1)OCO2)C1CCN(c2ncccn2)CC1,x,5.6,-0.8%,-4.6,0.9%,1.3%
N#CC(CCc1ccccc1[N+](=O)[O-])(CCc1ccccc1[N+](=O)[O-])C(N)=O,0.1%,u,x,-121.0*,x,-0.2%
CN(CC(=O)Nc1c(Cl)cccc1Cl)CC(=O)N1CCc2ccccc21,x,-10.0,x,1.1,x,x
CCCCc1ccc(NC(=O)N2CCN(c3cc(C)nc4ccccc34)CC2)c(C)c1,-12.4%,-44.3,-0.5%,-93.9*,2.7%,-9.3%
O=C(CSc1nnc(NC(=O)c2ccccc2F)s1)NCC1CCCO1 (stereo not given),6.31µM*,-3.5,-1.5%,-2.2,u,2.9%
CN1CCN(CC(O)COc2ccc(Cl)cc2)CC1 (stereo not given),-1.2%,-9.6,-0.2%,24.0,-0.3%,-0.8%
COc1ccc(C(=O)c2c3ccc(C(F)(F)F)cc3[n+]([O-])n2CCCC(N)=O)cc1,2.6%,22.8,0.3%,-7.9,1.8%,-12.2%

# Screening data from PubChem BioAssay.
